Screen size: about 65,000 compounds; about 980 (1.5%) were called active. This is one part of a sample in which actives are shown more often than they occur. Unmarked numbers belong to inactive results.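 The calls were made as follows: active = activation above the mean of all tested compounds plus 3 SD (cut at about 49% in these data); inactive = the rest.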
The molecules below were run against Nuclear receptor ROR-alpha (Homo sapiens) (UniProt P35398) (assay: RORA ligand-binding domain transcriptional activation – cell-based, luminescence, primary screen (AID 560;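 also: 0% = DMSO-treated RORA cells and 100% = added signal equal to DMSO minus mock-transfected cells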)). Conditions: CHO-K1 Gal4-RORA LBD luciferase reporter, at 10 µM, hits give high values, percent increase over mock-subtracted basal signal.
Sequence of Nuclear receptor ROR-alpha (Homo sapiens) (P35398 whole entry, looked up, the tested form may be a part): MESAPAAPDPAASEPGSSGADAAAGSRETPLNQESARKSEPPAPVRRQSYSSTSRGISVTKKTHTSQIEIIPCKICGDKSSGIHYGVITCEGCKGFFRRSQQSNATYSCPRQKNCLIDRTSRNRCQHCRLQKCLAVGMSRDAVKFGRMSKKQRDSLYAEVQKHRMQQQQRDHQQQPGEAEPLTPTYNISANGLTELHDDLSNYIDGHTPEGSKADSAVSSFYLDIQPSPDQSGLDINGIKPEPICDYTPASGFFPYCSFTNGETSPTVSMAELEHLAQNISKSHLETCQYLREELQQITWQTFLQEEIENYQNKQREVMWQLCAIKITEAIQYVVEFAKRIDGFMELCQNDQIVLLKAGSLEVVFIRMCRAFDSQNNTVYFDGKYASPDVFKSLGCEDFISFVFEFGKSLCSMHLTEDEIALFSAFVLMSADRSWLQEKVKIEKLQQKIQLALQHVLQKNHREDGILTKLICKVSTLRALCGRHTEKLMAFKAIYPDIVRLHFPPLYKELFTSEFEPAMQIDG
In the case of `Cc1c(NC(=O)c2coc(=O)c(Br)c2)c(=O)n(-c2ccccc2)n1C`, the activation is reported as -0.3%. Molecule `C[N+]1(CCNC(=O)/C=N/O)CCCCC1` has an activation of -28.3%. Work on `COc1cc(C(=O)Nc2nccs2)cc(OC)c1OC` yielded an activation of -15.9%. With `CCC(=O)NC(=Nc1nc2ccccc2s1)NC(=O)CC` the activation was 48.7% (active). `COc1ccc(NC(=O)c2ccc(OC)cc2)cc1` showed an activation of 25.7%. Work on `COc1ccc(O)c(C(=O)c2cnc3onc(C(C)C)c3c2)c1` yielded an activation of 12.5%. With `O=C(NC1=NCCS1)c1ccc(Cl)s1` the activation was 80.1% (active). In the case of `CCOc1ccc(Nc2oc(Cc3ccccc3)nc2C#N)cc1`, the activation is reported as 25.8%. In the case of `CN(Cc1ccccc1)Cc1ccccc1F`, the activation is reported as 5.2%. Molecule `Cc1noc(NS(=O)(=O)c2ccc(NC(=O)C34CCC(CC3)C4)cc2)c1C` has an activation of 11.6%. `CCN(CC)S(=O)(=O)c1cccc(C(=O)Nc2ccccc2)c1` showed an activation of 2.7%. For `Cn1c(SCc2nc3ccccc3s2)nnc1-c1ccc2c(c1)OCO2`, the activation was 37.8%. For `Cn1c(=O)c(C(=O)Nc2ncccn2)c(O)c2ccccc21`, the activation was 61% (active). In the case of `O=C(Cn1cc2c(n1)CCCCC2)NCCN1CCOCC1`, the activation is reported as -13.6%. `O=C(Cn1nnc(-c2ccccc2)n1)NCc1ccccc1` showed an activation of -3.8%. `O=C(C1CCN(S(=O)(=O)Cc2ccccc2)CC1)N1CCCc2ccccc21` showed an activation of 12.2%. `COc1cc(OC)c(C(=O)NC2CCCCCC2)cc1OC` was tested, and the activation was -17%. Work on `COC(=O)c1c(NC(=O)c2cccs2)sc2c1CCCC2` yielded an activation of 19.4%. Work on `COCCNC(=O)CN1C(=O)CSc2ncccc21` yielded an activation of 18.9%. Work on `CC(C)OC(=O)c1sc2nc3c(cc2c1N)C(=O)CCC3` yielded an activation of 47.6%. In the case of `O=C(CN1CCN(c2ccccn2)CC1)NCc1cccs1`, the activation is reported as 1.8%. `c1ccc2c(c1)OCC(CNc1ncnc3nc[nH]c13)O2` (centres undefined) gave an activation of 20.1%. With `COc1ccc(-c2noc(-c3cccc(OC)c3OC)n2)cc1OC` the activation was 89.8% (active). `CCN(CC)S(=O)(=O)c1cc(C(=O)Nc2ccccn2)ccc1C` was tested, and the activation was 59.6% (active). `O=C(CCCn1c(SCC(=O)c2ccc(F)cc2)nc2ccccc2c1=O)NCc1ccco1` was tested, and the activation was 40.5%. `O=C(NC12CC3CC(CC(C3)C1)C2)N1CCCC(CO)C1` (centres undefined) gave an activation of -9.5%. For `c1ccc2[nH]c(-c3nc4ccccc4[nH]3)nc2c1`, the activation was 14.8%. For `N#Cc1nc(COc2ccc(-c3ccccc3)cc2)oc1NCc1cccnc1`, the activation was -0.3%. Work on `O=C(NCCCNC(=O)NC1CCCCC1)NC1CCCCC1` yielded an activation of -10.6%. `Cc1cc(O)ccc1-c1cnc2ccccc2n1` showed an activation of 30.5%. With `c1ccc(Nc2nc(-c3ccncc3)cs2)nc1` the activation was 50.9% (active). `CC(=O)OC(C(=O)NC1CCCCC1)c1ccccc1` (centres undefined) showed an activation of -15.4%. For `COc1ccccc1NC(=O)c1ccc(C)s1`, the activation was 48.9% (active). With `CCCCSc1nnc(-c2ccc(C)cc2)o1` the activation was 23.4%. For `Oc1ccc(-c2csc(Nc3cccnc3)n2)cc1`, the activation was 5.9%. For `Cc1ccccc1-c1nnn(CC(=O)c2ccc(S(=O)(=O)N3CCCC3)cc2)n1`, the activation was -9.2%. With `COc1ccc(-n2ncc3c(N4CCCc5ccccc54)ncnc32)cc1` the activation was 50.2% (active). `CCOc1ccc(-c2nnc(-c3ccco3)o2)cc1` showed an activation of -31.6%. With `COCCn1nnnc1CN1CCC(NC(=O)Nc2cccc(OC)c2)CC1` the activation was -9%. For `O=S(=O)(NCc1ccccn1)c1ccc(Br)s1`, the activation was -0.5%. For `CCN1C(=O)c2cccc3c(N)ccc1c23`, the activation was -26%. For `O=C(Nc1ccc(Oc2ccccc2)cc1)c1ccco1`, the activation was 22.9%. `Cc1ccc(-n2c(SCC(=O)Nc3ccc4c(c3)OCO4)nnc2-c2ccoc2C)cc1` showed an activation of -1.7%. Work on `O=C(Nc1nnc(CCc2ccccc2)s1)C1CCCO1` (centres undefined) yielded an activation of 0.2%. In the case of `c1ccc(-n2ncc3c(N4CCCC4)ncnc32)cc1`, the activation is reported as -23.2%. In the case of `C=CCOC(=O)C1=C(C)OC(N)=C(C#N)C1c1ccc(F)cc1` (centres undefined), the activation is reported as -35.4%. `Cn1c(=O)n(CCc2ccccc2)c(=O)c2c1nc1n2CCCN1c1ccccc1` was tested, and the activation was 8.2%. With `CCC(CC)c1nnc(NS(=O)(=O)Cc2ccccc2)s1` the activation was -5.9%. `Cc1ccc(Cc2nc(-c3cccc(C)c3)no2)cc1` was tested, and the activation was 51.5% (active). Molecule `CCOC(=O)c1cnc(SCC(=O)NCc2ccco2)nc1N` has an activation of -10.7%. With `CC(=O)Nc1cccc(-c2cnc3ccccc3n2)c1` the activation was 72.9% (active). In the case of `Nc1c(C(=O)NCc2ccccc2)nnn1Cc1cccc(Cl)c1`, the activation is reported as 9.8%. Work on `CCn1c(CSc2ncccn2)nnc1SCC(=O)N1c2ccccc2CC1C` (centres undefined) yielded an activation of -7.8%. In the case of `Cn1c(=NC(=O)C2CC2)sc2cc(F)cc(F)c21`, the activation is reported as 27.7%. `CC(=O)N1CC2(C)CN(C(C)=O)CC(C)(C1)C2=O` showed an activation of -2%. `Cn1cccc1C(=O)Nc1nccs1` was tested, and the activation was 12.1%. For `COc1ccc(-n2c(SC)nc(O)cc2=O)cc1`, the activation was -8.4%. For `CCOc1cc(S(=O)(=O)NCc2ccc3c(c2)OCO3)ccc1F`, the activation was -24.1%. In the case of `O=C(O)CSCc1nc2ccccc2s1`, the activation is reported as 18.2%. `N#CC(=C1SC=CS1)c1nc(-c2ccccc2)cs1` was tested, and the activation was 59.7% (active). With `CC(C)c1ccc(NC(=O)NC2CCCCC2)cc1` the activation was 85.1% (active). `Cc1ccsc1-c1nc(CSCC(=O)NCCN2CCCC2)c(C)o1` was tested, and the activation was 4.3%. Molecule `COC(=O)C(C)Sc1ccc2nnc(-c3cccc(F)c3)n2n1` (centres undefined) has an activation of -8%. `COc1cc(-c2nc(-c3ccncc3)no2)cc(OC)c1OC` showed an activation of 5.3%. With `CCCCOc1ccc(-c2ncc(C(=O)OCC)c(N)n2)cc1` the activation was 59.3% (active). In the case of `CCN1C(=O)/C(=C2\SC(N3CCCCC3)=NC2=O)c2ccccc21`, the activation is reported as 84.9% (active). `N#Cc1nc(-c2ccc(OCc3ccccc3)cc2)oc1NCCCN1CCOCC1` gave an activation of 17%. With `Oc1ccc2nc(Cc3ccccc3)[nH]c2c1` the activation was 2.5%. `Cc1cccc(NC(=O)c2ccccc2NC(=O)C(C)(C)C)n1` was tested, and the activation was 17.7%. For `COc1ccccc1-c1cc(C(=O)N2CCCCC2)no1`, the activation was 56.5% (active). `COCc1nc2ccccc2n1Cc1ccccc1Br` was tested, and the activation was -6.2%. Molecule `O=C(NCc1cn2ccsc2n1)Nc1cccc(Cl)c1` has an activation of 45.8%. Work on `Cc1ccc(C(=O)N2CCN(C3CCCCC3)CC2)s1` yielded an activation of -13.8%. `O=C(Nc1ccc(Cl)cn1)Nc1cccs1` showed an activation of 42.6%. `CC(C)C(=O)Nc1cccc(C(=O)Nc2ccc3c(c2)OCO3)c1` gave an activation of 31.6%. `COc1ccc2oc(=O)c(C(=O)N3CCCc4ccccc43)cc2c1` showed an activation of -10.5%. For `CCOC(=O)c1cc(NC(=O)c2cccnc2)cc(C(=O)OCC)c1`, the activation was -17.2%. In the case of `O=C(CSc1nnc(-c2cnccn2)n1Cc1ccco1)c1ccc(Cl)c(Cl)c1`, the activation is reported as 1.4%. For `O=C(C1CCC1)N1CCc2cc(S(=O)(=O)NCc3cccnc3)ccc21`, the activation was 16.4%. `c1ccc2c(NCC3CCCO3)nc(-c3ccncc3)nc2c1` (centres undefined) gave an activation of -11.3%. For `CC(=O)Nc1ccc(NC(=O)CN2CCCC(C)C2)c(Cl)c1` (centres undefined), the activation was 7.9%. `CCOC(=O)NCc1ccc2c(c1)OCO2` gave an activation of -14.5%. `O=C1CCCC2=C1C(c1cccs1)n1nc(SCc3ccccc3)nc1N2` (centres undefined) was tested, and the activation was -13.1%. `O=C(Nc1nncs1)c1ccccc1NS(=O)(=O)c1cccs1` was tested, and the activation was 2.5%. In the case of `Cn1c(SCc2c(F)cccc2Cl)nnc1-c1cnccn1`, the activation is reported as 62.8% (active). `COc1ccc(-c2nc(SCC(=O)N3CCOCC3)n[nH]2)cc1` showed an activation of 8.1%. `COCn1c(COc2ccccc2)nc2ccccc21` was tested, and the activation was 53.4% (active). Work on `Cc1ccc2c(c1)N(C(=O)CCC(=O)N1CCc3ccccc3C1)CCO2` yielded an activation of 0.5%. With `Cc1cccc(-n2ncc3c(N4CCc5ccccc54)ncnc32)c1` the activation was 2%. For `CC(C)(C)NC(=O)Cn1nnc(-c2ccccc2Cl)n1`, the activation was 65.9% (active). `Cc1ccc(S(=O)(=O)C2(S(=O)(=O)c3ccc(C)cc3)CCCC2)cc1` gave an activation of 36.3%. `CCCC(=O)N=c1sc2cccc(F)c2n1C` gave an activation of 5.7%. Molecule `Cc1ccc(C(=O)NC2CCN(C(=O)N3CCOCC3)CC2)cc1` has an activation of -4.3%. For `CCOC(=O)c1c(NC(=O)c2ccc(Br)o2)sc2c1CCCC2`, the activation was 10.7%. In the case of `O=C(CN1C(=O)C2C3C=CC(C3)C2C1=O)NCCc1ccccc1Cl` (centres undefined), the activation is reported as 0.8%. `Cn1c(=NC(=O)c2ccco2)sc2cccc(F)c21` was tested, and the activation was 61.5% (active). For `CCOC(=O)c1csc(NC(=O)c2ccc(S(=O)(=O)N3CCCC3)cc2)n1`, the activation was 8.6%. Work on `CCS(=O)(=O)N1CCC(C(=O)N2CCN(c3ccccc3)CC2)CC1` yielded an activation of -6.6%. `CC(C)CC(=O)N=C1SC2CS(=O)(=O)CC2N1CCc1ccccc1` (centres undefined) showed an activation of -3.3%. `CCCS(=O)(=O)N1CCN(C(=O)c2cccs2)CC1` gave an activation of -4.5%. For `Cc1ccccc1Nc1nc(N)nc(CN2CCN(c3ccccn3)CC2)n1`, the activation was -2.8%. `Oc1ccc(Cl)cc1/C=N/c1nc2ccccc2[nH]1` was tested, and the activation was 51.7% (active). `CC(=O)N1CSCC1C(=O)O` (centres undefined) showed an activation of 15.8%. In the case of `Cn1nnc2cc(C(=O)NCCC3=CCCCC3)ccc21`, the activation is reported as 18.1%.

Reference: PubChem BioAssay AID560 (The Scripps Research Institute Molecular Screening Center, 2006)
